Reference: PubChem BioAssay (EPA / NIEHS)
Activity calls are given as the source filed them. Rule for the calls: active = hit-call score of the fitted dose curve at least 0.9, where 1 is the maximum; inactive = score below 0.9.

Test: APR_HepG2_p53Act_24hr: Apredica 24-hour HepG2 Assay for p53 Activation (AID 2282913)
Details: high-content imaging, actives raise or lower the signal
Experimental: APR_HepG2_24hr is a cell-based, multiplexed-readout assay that uses HepG2, a human liver cell line, with measurements taken at 24 hours after chemical dosing in a 384-well plate.APR_HepG2_p53Act_24hr is one of 10 assay component(s) measured or calculated from the APR_HepG2_24hr assay. It is designed to make measurements of dna content, a form of viability reporter, as detected with fluorescence intensity signals by HCS Fluorescent Imaging technology.Data from the assay component APR_HepG2_p53Act_24hr was analyzed into 1 assay endpoint. This assay endpoint, APR_HepG2_p53Act_24hr, was analyzed with bidirectional fitting relative to DMSO as the negative control and baseline of activity. Using a type of viability reporter, measures of protein for gain or loss-of-signal activity can be used to understand the signaling at the pathway-level as they relate to the gene TP53. Furthermore, this assay endpoint can be referred to as a primary readout, because this assay has produced multiple assay endpoints where this one serves a signaling function. To generalize the intended target to other relatable targets, this assay endpoint is annotated to the dna binding intended target family, where the subfamily is tumor suppressor.
Cells were treated with dimethyl sulfoxide (DMSO) as a solvent control at a final concentration of 0.5% v/v or with compounds in DMSO with a resulting final DMSO concentration of 0.5% v/v. Compound treatment was done at concentrations of 0.39, 0.78, 1.56, 3.12, 6.24, 12.5, 25, 50, 100, and 200 uM in duplicate on each plate. Cells were treated with compounds for 1, 24, or 72 hr. Carbonyl […] m-chloro-phenylhydrazone (CCCP) and taxol were used as positive controls for mitochondrial function and cytoskeletal stability, respectively; DMSO served as the negative control for this experiment. Cells were fixed by the direct addition of 50 uL formaldehyde in Hank's Balanced Salt Solution (HBSS) to a final concentration of 3.7%. After incubation in the fixation medium for 30 min at room temperature (293-298 K), cells were rinsed twice with HBSS and treated with cell permeabilization buffer (16 uL of 0.5% Triton X-100) for 10 min at room temperature (293-298 K) before labeling. For mitochondrial membrane potential and mitochondrial measurements, pre-fixed cells were incubated with 50 uL of MitoTracker Red CMXRos (Invitrogen) at a concentration of 250 nM for 30 min before fixation. In the remaining cases, post-fixed cells were labeled by incubation with a multiplexed mixture of primary antibodies in HBSS for 60 min at room temperature (293-298 K) to detect immunoreactivity of c-Jun (1:500), phospho-histone H3 (1:100), phospho-histone H2A.x (1:200), p53 (1:400), alpha-tubulin (1:200) and Hoechst 33342 (2 ug/mL). Cells were labeled for multiplexed imaging on two separate plates: a) Hoechst 33342, MitoTracker Red, phospho-histone H3, and alpha-tubulin, and b) Hoechst 33342, phospho-histone H2A.x, and c-Jun. A final rinse with HBSS (50 uL) was performed before analysis. The primary and secondary antibodies for the proteins were phospho-histone H3 (rabbit anti-phospho-histone H3 and FITC-donkey anti-rabbit IgG), phospho-histone H2A.x (mouse anti-phospho-histone H2A.x and FITC-donkey anti-mouse IgG), c-Jun (rabbit anti-phospho-c-Jun and Cy3-donkey anti-rabbit IgG), p53 (sheep anti-p53 and Cy5-donkey anti-sheep IgG), alpha-tubulin (mouse anti-alpha-tubulin and Cy5-donkey anti-mouse IgG). These antibodies are available as the CellCiphr HepG2 assay kit (Millipore).Digital images of each well were captured using a Cellomics ArrayScan VTI (Thermo Scientific Cellomics) (0.8 NA objective, 0.63x optical coupler, and XF-93 filter set) at 20x magnification. The images were acquired using the autofocus feature of the ArrayScan instrument, which entails the following steps. First, the camera focuses on channel 1 (Hoechst 33342), where nuclei are identified. Second, a Z offset of 1 um is used for capturing mitochondria (MitoTracker Red). […]
In the case of `COCCOC[C@H](CC1(C(=O)NC2CCC(C(=O)O)CC2)CCCC1)C(=O)Oc1ccc2c(c1)CCC2` (stereo not given in full), the outcome is reported as “inactive”. With `COc1ccc(S(=O)(=O)N2C(=O)[C@@](c3ccccc3OC)(N3C[C@H](O)C[C@H]3C(=O)N(C)C)c3cc(Cl)ccc32)c(OC)c1` the AC50 was 68.6 µM (active). For `C1CCC(SSC2CCCCC2)CC1`, the AC50 was 88.4 µM (active). With `c1cc(-c2ccncc2)ccn1` the outcome was “inactive”. With `Cc1cc(NC(=O)C(=O)O)cc(C)c1Oc1ccc(O)c2c1CCC2` the outcome was “inactive”. For `CN1CCN(Cc2cc(-c3ccc4[nH]c(=O)oc4c3)co2)[C@@H](c2ccc(F)cc2)C1`, the AC50 was 65.2 µM (active). In the case of `FC(F)(F)C(F)(F)C(F)(F)C(F)(F)C(F)(F)C(F)(F)CCI`, the outcome is reported as “inactive”. For `CCCCCC(=O)O`, the outcome was “inactive”. With `Cc1ccccc1Cl` the outcome was “inactive”. For `CC(=O)Oc1ccccc1C(=O)O`, the outcome was “inactive”. In the case of `CCCCCCCCCCCC(=O)OC`, the outcome is reported as “inactive”. For `CCCCC(CC)COC(=O)CC(C(=O)OCC(CC)CCCC)S(=O)(=O)O` (stereo not given), the AC50 was 104 µM (active). With `Cc1nc(-c2ccc3c(c2)CCN(CCC2CCC(NC(=O)/C=C/c4ccc(F)cc4)CC2)CC3)no1` (stereo not given) the outcome was “inactive”. For `O=C(O)CCCCC(=O)O`, the outcome was “inactive”. For `Cc1c(C(=O)O)c(O)cc2c1C(=O)c1c(O)c([C@@H]3O[C@H](CO)[C@@H](O)[C@H](O)[C@H]3O)c(O)c(O)c1C2=O`, the outcome was “inactive”. With `Nc1nc(N)c2nc(CNc3ccc(C(=O)N[C@@H](CCC(=O)O)C(=O)O)cc3)cnc2n1` the outcome was “inactive”. For `CCCCCCCC=O`, the outcome was “inactive”. With `Cc1oc(-c2ccccc2)nc1CCOc1cccc2c1ccn2CCC(=O)O` the outcome was “inactive”. In the case of `Oc1ccc2ccccc2c1N=Nc1ccccc1`, the outcome is reported as “inactive”. In the case of `CC(=O)OC/C=C(\C)CCC=C(C)C`, the outcome is reported as “inactive”. With `Cc1ccc(C)c(O)c1C` the outcome was “inactive”. For `CNCc1cc(F)ccc1Oc1ccc(Cl)c(Cl)c1`, the AC50 was 52.4 µM (active). In the case of `Cc1cccc(Nc2cc(Cl)nc(SCC(=O)O)n2)c1C`, the outcome is reported as “inactive”. In the case of `C[C@]12C=CC(=O)C=C1CC[C@@H]1[C@@H]2C(=O)C[C@@]2(C)[C@H]1CC[C@]2(O)C(=O)CO`, the outcome is reported as “inactive”. For `CCCCOC(=O)CCCCCCCCC(=O)OCCCC`, the outcome was “inactive”. For `CN1CCCC1=O`, the outcome was “inactive”. For `CCCCCCC(=O)OCC`, the outcome was “inactive”. In the case of `Cc1cc(=O)[nH]c(=S)[nH]1`, the outcome is reported as “inactive”. In the case of `COc1ccc2c(c1)c(CC(=O)O)c(C)n2C(=O)c1ccc(Cl)cc1`, the outcome is reported as “inactive”. In the case of `CCCCCCOCCO`, the outcome is reported as “inactive”. With `Cc1ccc(N(C)C)cc1` the outcome was “inactive”. With `O=C(OCCCCCOC(=O)c1ccccc1)c1ccccc1` the outcome was “inactive”. In the case of `CCc1c(C(=O)NN2CCCCC2)nn(-c2ccc(Cl)cc2Cl)c1-c1ccc(Br)cc1`, the outcome is reported as “inactive”. For `CC(=O)C(C)=CC1C(C)=CCCC1(C)C` (stereo not given), the outcome was “inactive”. With `CCCCCCCCCCC` the outcome was “inactive”. In the case of `NS(=O)(=O)c1cc2c(cc1Cl)NCNS2(=O)=O`, the outcome is reported as “inactive”. For `Clc1cc(Cl)c(Cl)cc1Cl`, the outcome was “inactive”. With `CC(=O)OCCOCCOCCOC(C)=O` the outcome was “inactive”. In the case of `NCCO`, the outcome is reported as “inactive”. With `CCOC(=O)C(C)(C)Oc1ccc(Cl)cc1` the outcome was “inactive”.
